Publication PMC7862700, “An all-to-all approach to the identification of sequence-specific readers for epigenetic DNA modifications on cytosine”

Tests used:
Assay in all cases: DAPPL (digital affinity profiling via proximity ligation, sequencing); 10 mM Tris-HCl pH 7.5, 50 mM NaCl, 1 mM DTT, 4% glycerol, room temperature, 30 min; GST-TFs on glutathione beads, 16-mer random dsDNA library, 0.1% formaldehyde crosslink after washing; high values mean tight binding
Conditions in all cases: protein: recombinant; tags: N-terminal GST; dsDNA, one strand shown
FLI1 = molecular target: T1, FLI1 (Homo sapiens, UniProt Q01543 1-452)
T1 sequence: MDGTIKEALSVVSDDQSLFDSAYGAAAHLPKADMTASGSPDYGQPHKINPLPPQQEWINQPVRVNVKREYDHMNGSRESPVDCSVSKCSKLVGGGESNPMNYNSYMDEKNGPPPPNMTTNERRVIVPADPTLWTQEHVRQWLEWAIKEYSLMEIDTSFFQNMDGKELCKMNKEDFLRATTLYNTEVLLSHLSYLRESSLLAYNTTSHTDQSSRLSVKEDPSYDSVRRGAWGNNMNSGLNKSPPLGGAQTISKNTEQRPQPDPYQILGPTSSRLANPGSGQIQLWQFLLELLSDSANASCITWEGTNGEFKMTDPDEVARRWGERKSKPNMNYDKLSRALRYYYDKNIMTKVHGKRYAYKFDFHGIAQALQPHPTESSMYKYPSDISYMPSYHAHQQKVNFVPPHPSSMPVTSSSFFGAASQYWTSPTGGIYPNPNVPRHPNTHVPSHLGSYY
In short: (§1)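 Binding signal is given per hexamer as its read frequency for a factor divided by its frequency in the tag-only sample. GST-fused human transcription factors were expressed in yeast, captured on glutathione beads, barcoded with DNA and pooled with that sample, then incubated with 200 nmole of a 16-mer random double-stranded DNA library in Tris/NaCl/DTT/glycerol buffer for 30 min at room temperature. The pools were then washed, crosslinked, proximity-ligated, amplified by PCR and sequenced on an Illumina NextSeq500.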

ELK1 = molecular target: T2, ELK1 (Homo sapiens, UniProt P19419 1-428)
T2 sequence: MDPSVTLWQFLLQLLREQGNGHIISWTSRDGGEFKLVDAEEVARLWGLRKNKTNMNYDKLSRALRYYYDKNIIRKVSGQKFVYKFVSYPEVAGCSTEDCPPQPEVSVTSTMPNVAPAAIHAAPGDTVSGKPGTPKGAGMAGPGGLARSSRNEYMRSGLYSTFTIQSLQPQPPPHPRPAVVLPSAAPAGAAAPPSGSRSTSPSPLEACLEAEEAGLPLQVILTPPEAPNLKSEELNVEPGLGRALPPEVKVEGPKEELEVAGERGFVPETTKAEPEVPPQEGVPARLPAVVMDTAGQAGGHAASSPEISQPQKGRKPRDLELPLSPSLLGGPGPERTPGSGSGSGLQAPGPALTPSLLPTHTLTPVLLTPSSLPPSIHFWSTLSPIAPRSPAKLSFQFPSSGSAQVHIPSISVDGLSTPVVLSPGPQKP
In short: as §1

GABPA = molecular target: T3, GABPA (Homo sapiens, UniProt Q06546 1-454)
T3 sequence: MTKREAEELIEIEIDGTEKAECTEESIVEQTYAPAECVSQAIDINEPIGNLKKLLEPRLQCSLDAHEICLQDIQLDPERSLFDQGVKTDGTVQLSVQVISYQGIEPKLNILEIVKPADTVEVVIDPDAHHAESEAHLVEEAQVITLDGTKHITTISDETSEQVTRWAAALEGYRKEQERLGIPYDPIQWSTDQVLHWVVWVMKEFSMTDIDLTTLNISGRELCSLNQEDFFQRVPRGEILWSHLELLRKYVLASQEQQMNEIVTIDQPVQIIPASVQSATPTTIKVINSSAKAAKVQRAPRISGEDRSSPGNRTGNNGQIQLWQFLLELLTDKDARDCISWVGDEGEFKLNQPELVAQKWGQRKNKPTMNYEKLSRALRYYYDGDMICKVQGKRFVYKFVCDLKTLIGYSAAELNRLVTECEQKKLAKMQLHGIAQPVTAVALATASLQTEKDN
In short: as §1

ERG = molecular target: T4, ERG (Homo sapiens, UniProt P11308 1-479)
T4 sequence: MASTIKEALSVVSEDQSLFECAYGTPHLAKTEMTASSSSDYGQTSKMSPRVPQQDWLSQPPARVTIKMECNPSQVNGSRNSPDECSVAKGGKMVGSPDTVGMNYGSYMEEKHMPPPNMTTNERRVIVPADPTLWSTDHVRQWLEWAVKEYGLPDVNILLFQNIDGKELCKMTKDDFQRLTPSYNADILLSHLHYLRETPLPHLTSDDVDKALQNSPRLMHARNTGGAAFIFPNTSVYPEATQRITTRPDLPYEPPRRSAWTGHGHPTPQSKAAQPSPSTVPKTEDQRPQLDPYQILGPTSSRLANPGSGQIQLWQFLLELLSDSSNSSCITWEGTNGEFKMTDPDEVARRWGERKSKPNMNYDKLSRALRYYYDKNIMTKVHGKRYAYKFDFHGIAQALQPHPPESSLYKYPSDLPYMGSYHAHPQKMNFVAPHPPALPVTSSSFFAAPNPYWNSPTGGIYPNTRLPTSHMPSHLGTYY
In short: as §1

ELF1 = ELF1 (Homo sapiens, UniProt P32519 1-619)
In short: as §1

EHF = molecular target: T5, EHF (Homo sapiens, UniProt Q9NZC4 1-300)
T5 sequence: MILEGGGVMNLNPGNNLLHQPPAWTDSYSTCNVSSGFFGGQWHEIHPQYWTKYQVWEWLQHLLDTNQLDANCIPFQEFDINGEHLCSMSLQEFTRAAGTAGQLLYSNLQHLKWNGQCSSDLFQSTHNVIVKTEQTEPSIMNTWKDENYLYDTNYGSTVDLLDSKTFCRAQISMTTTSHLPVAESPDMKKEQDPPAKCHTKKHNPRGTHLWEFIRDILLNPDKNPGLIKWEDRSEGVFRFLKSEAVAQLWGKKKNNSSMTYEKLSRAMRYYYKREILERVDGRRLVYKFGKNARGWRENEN
In short: as §1

SPI1 = SPI1 (Homo sapiens, UniProt P17947 1-270)
In short: as §1

SPIB = SPIB (Homo sapiens, UniProt Q01892 1-262)
In short: as §1

ELK3 = molecular target: T6, ELK3 (Homo sapiens, UniProt P41970 1-407)
T6 sequence: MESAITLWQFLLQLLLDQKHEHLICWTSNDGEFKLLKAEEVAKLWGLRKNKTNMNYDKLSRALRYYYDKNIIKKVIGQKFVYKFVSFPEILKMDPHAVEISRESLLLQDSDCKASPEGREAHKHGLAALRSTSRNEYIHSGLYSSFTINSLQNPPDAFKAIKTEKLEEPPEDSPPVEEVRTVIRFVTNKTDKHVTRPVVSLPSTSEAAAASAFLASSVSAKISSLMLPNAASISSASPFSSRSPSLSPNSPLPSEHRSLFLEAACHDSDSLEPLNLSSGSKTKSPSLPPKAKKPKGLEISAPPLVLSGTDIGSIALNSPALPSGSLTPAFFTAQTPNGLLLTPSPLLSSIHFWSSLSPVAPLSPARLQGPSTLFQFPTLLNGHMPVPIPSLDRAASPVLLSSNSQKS
In short: as §1

FEV = molecular target: T7, FEV (Homo sapiens, UniProt Q99581 1-238)
T7 sequence: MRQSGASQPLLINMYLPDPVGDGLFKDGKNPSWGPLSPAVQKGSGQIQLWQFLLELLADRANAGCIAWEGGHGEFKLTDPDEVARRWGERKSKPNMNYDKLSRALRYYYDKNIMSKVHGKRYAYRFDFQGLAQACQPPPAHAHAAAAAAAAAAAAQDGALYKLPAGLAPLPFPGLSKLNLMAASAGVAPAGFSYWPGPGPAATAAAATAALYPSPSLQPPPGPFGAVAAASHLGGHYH
In short: as §1

ETV5 = ETV5 (Homo sapiens, UniProt P41161 1-510)
In short: as §1

SPIC = molecular target: T8, SPIC (Homo sapiens, UniProt Q8N5J4 1-248)
T8 sequence: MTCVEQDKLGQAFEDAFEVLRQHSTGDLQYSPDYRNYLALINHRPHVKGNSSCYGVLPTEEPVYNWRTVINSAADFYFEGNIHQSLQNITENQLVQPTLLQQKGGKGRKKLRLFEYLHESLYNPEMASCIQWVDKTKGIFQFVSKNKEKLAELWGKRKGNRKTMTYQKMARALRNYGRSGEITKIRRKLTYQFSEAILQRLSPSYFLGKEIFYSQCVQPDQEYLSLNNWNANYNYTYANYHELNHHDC
In short: as §1

ELF4 = ELF4 (Homo sapiens, UniProt Q99607 1-663)
In short: as §1

ELK4 = molecular target: T9, ELK4 (Homo sapiens, UniProt P28324-2 1-405)
T9 sequence: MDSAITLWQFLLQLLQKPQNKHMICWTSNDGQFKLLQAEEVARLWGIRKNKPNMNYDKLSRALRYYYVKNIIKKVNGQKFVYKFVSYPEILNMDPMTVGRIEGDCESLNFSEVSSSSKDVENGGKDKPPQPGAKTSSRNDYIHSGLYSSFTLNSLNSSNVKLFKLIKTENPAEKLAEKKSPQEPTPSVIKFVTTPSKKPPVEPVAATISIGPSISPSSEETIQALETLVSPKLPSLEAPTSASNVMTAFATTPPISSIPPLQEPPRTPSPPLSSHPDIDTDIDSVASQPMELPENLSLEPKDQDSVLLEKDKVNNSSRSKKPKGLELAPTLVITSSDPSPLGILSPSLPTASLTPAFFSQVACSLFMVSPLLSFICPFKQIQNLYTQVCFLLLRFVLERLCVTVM
In short: as §1

ETV2 = molecular target: T10, ETV2 (Homo sapiens, UniProt O00321 1-342)
T10 sequence: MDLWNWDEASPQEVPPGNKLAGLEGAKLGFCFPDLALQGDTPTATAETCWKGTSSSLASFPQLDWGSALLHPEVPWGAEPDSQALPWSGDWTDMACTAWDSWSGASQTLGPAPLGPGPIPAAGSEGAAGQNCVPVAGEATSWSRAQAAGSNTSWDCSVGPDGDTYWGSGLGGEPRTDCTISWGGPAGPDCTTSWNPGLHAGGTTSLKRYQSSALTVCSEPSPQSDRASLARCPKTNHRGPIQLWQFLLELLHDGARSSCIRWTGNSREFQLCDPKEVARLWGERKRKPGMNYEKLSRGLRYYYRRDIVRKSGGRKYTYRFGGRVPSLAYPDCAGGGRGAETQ
In short: as §1

ELF3 = molecular target: T11, ELF3 (Homo sapiens, UniProt P78545 1-371)
T11 sequence: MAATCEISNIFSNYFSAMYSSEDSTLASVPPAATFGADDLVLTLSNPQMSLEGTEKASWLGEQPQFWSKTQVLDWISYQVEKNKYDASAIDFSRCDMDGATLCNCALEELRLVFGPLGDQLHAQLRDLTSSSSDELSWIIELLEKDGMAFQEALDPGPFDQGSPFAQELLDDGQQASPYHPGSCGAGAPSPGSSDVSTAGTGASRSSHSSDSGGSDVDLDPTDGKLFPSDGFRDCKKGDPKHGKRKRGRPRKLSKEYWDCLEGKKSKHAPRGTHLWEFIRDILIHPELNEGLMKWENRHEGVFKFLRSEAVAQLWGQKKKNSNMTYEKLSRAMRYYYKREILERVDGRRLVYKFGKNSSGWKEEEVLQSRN
In short: as §1

ETV1 = ETV1 (Homo sapiens, UniProt P50549 1-477)
In short: as §1

ETV5, sequence (P41161 whole entry): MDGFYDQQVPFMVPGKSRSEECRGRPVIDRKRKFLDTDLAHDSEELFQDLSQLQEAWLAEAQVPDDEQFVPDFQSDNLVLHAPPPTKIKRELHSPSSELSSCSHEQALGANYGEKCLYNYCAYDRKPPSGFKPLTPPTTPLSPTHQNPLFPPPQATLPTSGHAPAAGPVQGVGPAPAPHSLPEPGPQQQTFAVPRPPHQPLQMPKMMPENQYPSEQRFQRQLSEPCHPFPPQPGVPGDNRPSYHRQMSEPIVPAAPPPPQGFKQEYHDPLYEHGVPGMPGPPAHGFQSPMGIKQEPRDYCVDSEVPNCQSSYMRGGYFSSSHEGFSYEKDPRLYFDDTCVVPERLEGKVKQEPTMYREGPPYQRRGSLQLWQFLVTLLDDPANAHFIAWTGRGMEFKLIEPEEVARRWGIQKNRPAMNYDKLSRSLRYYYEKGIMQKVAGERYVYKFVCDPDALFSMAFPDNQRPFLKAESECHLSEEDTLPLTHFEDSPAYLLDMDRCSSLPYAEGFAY
SPIB, sequence (Q01892 whole entry): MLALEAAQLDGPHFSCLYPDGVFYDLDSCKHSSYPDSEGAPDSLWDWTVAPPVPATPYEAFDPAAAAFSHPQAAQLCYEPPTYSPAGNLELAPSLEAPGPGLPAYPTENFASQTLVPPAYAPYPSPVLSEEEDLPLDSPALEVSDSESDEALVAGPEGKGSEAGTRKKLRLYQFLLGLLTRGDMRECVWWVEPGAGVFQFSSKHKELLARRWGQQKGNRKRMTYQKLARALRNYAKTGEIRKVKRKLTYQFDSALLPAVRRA
ELF4, sequence (Q99607 whole entry): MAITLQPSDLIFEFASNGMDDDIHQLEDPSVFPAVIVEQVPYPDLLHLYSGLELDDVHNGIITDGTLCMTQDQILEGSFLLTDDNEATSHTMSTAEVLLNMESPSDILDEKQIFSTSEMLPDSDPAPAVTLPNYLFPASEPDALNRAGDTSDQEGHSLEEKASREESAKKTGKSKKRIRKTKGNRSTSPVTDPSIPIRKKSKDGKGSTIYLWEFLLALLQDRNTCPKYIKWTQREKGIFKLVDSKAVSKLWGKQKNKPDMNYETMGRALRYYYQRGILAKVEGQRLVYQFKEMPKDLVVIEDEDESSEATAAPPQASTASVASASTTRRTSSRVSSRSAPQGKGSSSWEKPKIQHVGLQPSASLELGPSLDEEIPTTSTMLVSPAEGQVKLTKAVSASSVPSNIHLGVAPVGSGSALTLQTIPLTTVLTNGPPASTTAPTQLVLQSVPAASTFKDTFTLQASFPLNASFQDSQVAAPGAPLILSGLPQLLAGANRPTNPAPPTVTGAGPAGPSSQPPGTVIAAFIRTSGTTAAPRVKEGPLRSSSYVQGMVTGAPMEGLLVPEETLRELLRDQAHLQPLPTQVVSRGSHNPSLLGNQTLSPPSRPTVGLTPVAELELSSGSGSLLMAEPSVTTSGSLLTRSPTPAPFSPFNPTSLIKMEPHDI
ETV1, sequence (P50549 whole entry): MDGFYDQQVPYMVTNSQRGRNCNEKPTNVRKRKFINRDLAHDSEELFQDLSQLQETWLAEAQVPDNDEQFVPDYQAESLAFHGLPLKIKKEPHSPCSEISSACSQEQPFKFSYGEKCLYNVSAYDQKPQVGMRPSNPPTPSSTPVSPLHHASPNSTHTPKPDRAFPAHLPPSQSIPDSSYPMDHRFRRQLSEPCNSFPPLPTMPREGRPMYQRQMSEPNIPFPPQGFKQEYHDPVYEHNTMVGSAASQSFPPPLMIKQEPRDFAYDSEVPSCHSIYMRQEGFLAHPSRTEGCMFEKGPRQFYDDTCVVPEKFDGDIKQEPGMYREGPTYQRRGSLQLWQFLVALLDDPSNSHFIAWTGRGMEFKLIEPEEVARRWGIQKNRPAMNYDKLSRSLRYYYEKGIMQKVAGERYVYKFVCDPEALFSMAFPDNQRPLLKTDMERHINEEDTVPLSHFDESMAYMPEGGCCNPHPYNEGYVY
ELF1, sequence (P32519 whole entry): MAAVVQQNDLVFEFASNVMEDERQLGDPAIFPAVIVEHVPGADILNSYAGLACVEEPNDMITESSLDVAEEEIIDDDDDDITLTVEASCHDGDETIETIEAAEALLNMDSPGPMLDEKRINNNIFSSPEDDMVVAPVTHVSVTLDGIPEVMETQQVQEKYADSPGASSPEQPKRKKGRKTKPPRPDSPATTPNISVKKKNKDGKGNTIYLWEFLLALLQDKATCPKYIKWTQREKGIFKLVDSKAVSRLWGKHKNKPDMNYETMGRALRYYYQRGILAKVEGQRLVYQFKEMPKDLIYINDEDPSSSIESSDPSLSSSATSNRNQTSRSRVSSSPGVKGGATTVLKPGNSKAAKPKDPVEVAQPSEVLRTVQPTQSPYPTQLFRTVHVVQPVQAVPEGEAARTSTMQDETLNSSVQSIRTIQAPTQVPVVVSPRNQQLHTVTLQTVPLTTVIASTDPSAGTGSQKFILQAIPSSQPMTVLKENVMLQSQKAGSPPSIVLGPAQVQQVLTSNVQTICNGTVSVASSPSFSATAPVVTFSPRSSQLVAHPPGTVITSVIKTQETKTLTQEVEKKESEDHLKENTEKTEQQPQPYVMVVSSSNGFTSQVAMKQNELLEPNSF

What does the source list for CTGACG?
binding signal (FLI1): 1.19 fold enrichment (6-mer frequency, TF over GST control); binding signal (ELK1): 1.09 fold enrichment (6-mer frequency, TF over GST control); binding signal (GABPA): 1.23 fold enrichment (6-mer frequency, TF over GST control); binding signal (ERG): 1.06 fold enrichment (6-mer frequency, TF over GST control); binding signal (ELF1): 1.16 fold enrichment (6-mer frequency, TF over GST control); binding signal (EHF): 1.01 fold enrichment (6-mer frequency, TF over GST control); binding signal (SPI1): 1.06 fold enrichment (6-mer frequency, TF over GST control); binding signal (SPIB): 1.13 fold enrichment (6-mer frequency, TF over GST control); binding signal (ELK3): 1.03 fold enrichment (6-mer frequency, TF over GST control); binding signal (FEV): 1.11 fold enrichment (6-mer frequency, TF over GST control); binding signal (ETV5): 1.2 fold enrichment (6-mer frequency, TF over GST control); binding signal (SPIC): 1.13 fold enrichment (6-mer frequency, TF over GST control); binding signal (ELF4): 1.06 fold enrichment (6-mer frequency, TF over GST control); binding signal (ELK4): 1.11 fold enrichment (6-mer frequency, TF over GST control); binding signal (ETV2): 1.35 fold enrichment (6-mer frequency, TF over GST control); binding signal (ELF3): 1.05 fold enrichment (6-mer frequency, TF over GST control); binding signal (ETV1): 1.09 fold enrichment (6-mer frequency, TF over GST control)

How did the binding signal (FLI1) turn out when GCTACG was run?
The binding signal was 1.29 fold enrichment (6-mer frequency, TF over GST control).

What about the binding signal (ELK1) of the same sequence?
The binding signal was 1.22 fold enrichment (6-mer frequency, TF over GST control).

And the binding signal (GABPA)?
The binding signal was 1.11 fold enrichment (6-mer frequency, TF over GST control).

What about the binding signal (ERG) of the same sequence?
Its binding signal is 1.11 fold enrichment (6-mer frequency, TF over GST control).

And the binding signal (ELF1)?
Its binding signal is 1.17 fold enrichment (6-mer frequency, TF over GST control).

What about the binding signal (EHF) of the same sequence?
The binding signal was 1.19 fold enrichment (6-mer frequency, TF over GST control).

And the binding signal (SPI1)?
The binding signal was 1.04 fold enrichment (6-mer frequency, TF over GST control).

What about the binding signal (SPIB) of the same sequence?
The binding signal was 1.16 fold enrichment (6-mer frequency, TF over GST control).

And the binding signal (ELK3)?
The binding signal was 1.26 fold enrichment (6-mer frequency, TF over GST control).

And the binding signal (FEV)?
Its binding signal is 1.16 fold enrichment (6-mer frequency, TF over GST control).

What about the binding signal (ETV5) of the same sequence?
The binding signal was 1.14 fold enrichment (6-mer frequency, TF over GST control).

And the binding signal (SPIC)?
The binding signal was 1.12 fold enrichment (6-mer frequency, TF over GST control).

What about the binding signal (ELF4) of the same sequence?
The binding signal was 1.14 fold enrichment (6-mer frequency, TF over GST control).

What about the binding signal (ELK4) of the same sequence?
The binding signal was 1.41 fold enrichment (6-mer frequency, TF over GST control).

And the binding signal (ETV2)?
Its binding signal is 1.1 fold enrichment (6-mer frequency, TF over GST control).

And the binding signal (ELF3)?
The binding signal was 1.19 fold enrichment (6-mer frequency, TF over GST control).

What about the binding signal (ETV1) of the same sequence?
The binding signal was 1.25 fold enrichment (6-mer frequency, TF over GST control).
